# Measured values published in PubChem BioAssay (NCATS).
# Results filed as inconclusive are left out. Calls of active or inactive are those of the source. Unless noted, calls come from the whole dose curve; as a rule, active = well fitted curve in either direction with a large enough effect (not every such curve was filed as active); inconclusive = small, poorly fitted or top-dose-only effect, or another doubt; inactive = flat fitted curve, though single readings scatter.
# Assays:
# [1] = target: Lysosomal acid glucosylceramidase (Homo sapiens) (UniProt P04062); test: Glucocerebrosidase-p2 (AID 348; in the data active = potency below about 10 µM; note: potency is the fitted concentration of half-maximal effect); conditions: purified GBA, blue fluorogenic substrate, 40 min
# Chain of Lysosomal acid glucosylceramidase (Homo sapiens) (P04062 whole entry, looked up): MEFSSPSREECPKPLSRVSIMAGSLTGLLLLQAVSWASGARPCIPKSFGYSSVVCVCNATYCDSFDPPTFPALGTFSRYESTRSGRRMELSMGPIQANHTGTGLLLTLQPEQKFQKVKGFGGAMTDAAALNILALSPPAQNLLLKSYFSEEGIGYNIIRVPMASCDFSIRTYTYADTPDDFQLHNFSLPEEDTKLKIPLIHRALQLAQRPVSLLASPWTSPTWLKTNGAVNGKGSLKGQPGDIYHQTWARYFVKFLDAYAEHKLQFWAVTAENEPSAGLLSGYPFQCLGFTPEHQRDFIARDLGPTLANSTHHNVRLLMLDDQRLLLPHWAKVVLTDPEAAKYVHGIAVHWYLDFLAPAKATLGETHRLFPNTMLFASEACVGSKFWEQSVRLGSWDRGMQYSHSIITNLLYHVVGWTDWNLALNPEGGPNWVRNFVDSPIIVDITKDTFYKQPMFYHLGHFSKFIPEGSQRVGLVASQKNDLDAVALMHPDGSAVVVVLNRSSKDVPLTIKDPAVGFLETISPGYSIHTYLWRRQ
# In short: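 Normal human glucocerebrosidase (0.2 nM) with blue fluorogenic substrate (80 uM final) in citrate/phosphate pH 5.9 with 10mM sodium taurocholate, 0.01% tween-20; 40 min RT, NaOH/glycine stop; fluorescence Ex 365/Em 440; AC50 from a titration from 0.6 nM upwards.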
# [2] = AP1 Signaling Pathway (AID 357); conditions: ME-180 AP-1-bla reporter, EGF-induced, beta-lactamase ratio, 5 h; at 7.69 µM (top of the series) unless noted;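 note: ME-180 reporter cells stimulated with EGF at its EC50 level; % is set by controls: 0 for no effect and ±100 for the full control effect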
# In short: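 Cells are seeded overnight, exposed to compound titrations and an EC50 level of EGF for 5 hours at 37 °C, then loaded with CCF4 dye for 2.5 hours. Beta-lactamase activity under the AP-1 element is read as a blue/green ratio.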
# [3] = target: Cytochrome P450 1A2 (Homo sapiens) (UniProt P05177); test: p450-cyp1a2 (AID 410; calls by dose curve; note: potency is the fitted concentration of half-maximal effect;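 for activity change, negative = inhibition: -100% = full effect of reference inhibitor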); conditions: recombinant CYP1A2, luciferin-ME demethylation, luminescence; series mostly up to 57 µM
# Chain of Cytochrome P450 1A2 (Homo sapiens) (P05177 whole entry, looked up): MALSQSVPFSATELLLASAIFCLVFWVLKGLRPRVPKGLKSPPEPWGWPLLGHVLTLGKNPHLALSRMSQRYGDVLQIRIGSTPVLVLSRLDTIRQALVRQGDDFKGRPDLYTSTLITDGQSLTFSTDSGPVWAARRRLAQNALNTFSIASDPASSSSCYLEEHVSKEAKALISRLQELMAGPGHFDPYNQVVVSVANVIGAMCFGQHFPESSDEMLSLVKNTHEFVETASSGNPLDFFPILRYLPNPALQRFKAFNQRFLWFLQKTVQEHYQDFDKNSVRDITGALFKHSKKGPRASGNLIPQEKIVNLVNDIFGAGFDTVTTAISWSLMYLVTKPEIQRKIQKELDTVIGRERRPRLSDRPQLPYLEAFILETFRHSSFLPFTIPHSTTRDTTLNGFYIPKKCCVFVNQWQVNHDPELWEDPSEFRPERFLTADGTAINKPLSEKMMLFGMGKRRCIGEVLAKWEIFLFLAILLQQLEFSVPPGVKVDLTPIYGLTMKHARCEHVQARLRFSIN
# In short: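 Read-out is luminescence from luciferin produced by CYP1A2 demethylation of Luciferin-ME (100uM, at Km). Detection reagent stopped the 60 min NADPH-dependent reaction; signals were normalized to 57 uM furafylline.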
# [4] = NFAT Signaling Pathway (AID 444); conditions: Jurkat NFAT-bla M1, carbachol, beta-lactamase ratio, 5 h; at 7.69 µM (top of the series) unless noted;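 note: carbachol stimulus at about its EC50 of 1 µM final; % is set by controls: 0 for no effect and ±100 for the full control effect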
# In short: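 Jurkat cells carrying an NFAT-driven β-lactamase reporter and co-transfected muscarinic M1 receptor were treated with compound plus carbachol (1 uM final, an EC50 level) for 5 h at 37 °C. CCF4 loading followed for 1 h at RT; 460/530 nm ratio gave %activity.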
# [5] = Stat Signaling Pathway (AID 446); conditions: ME-180 SIE beta-lactamase reporter, IL-6 stimulated, 5 h; at 7.69 µM (top of the series) unless noted;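 note: ME-180 cervical cancer cells given 40 pM IL-6 alongside compound; SIE-controlled beta-lactamase reporter measured as 460/530 nm FRET emission ratio; % is set by controls: 0 for no effect and ±100 for the full control effect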
# In short: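 Overnight-plated ME-180 cells bearing a STAT Inducible Element beta-lactamase reporter; 5 h co-exposure to compound and 40 pM IL-6; values normalized to 300 pM IL-6 and 125 nM JAK inhibitor controls.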
# [6] = target: Glucocorticoid receptor (Homo sapiens) (UniProt P04150); test: GR-GFP Redistribution (AID 450;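 active = compounds whose dose series gives a full or clear partial fitted curve of increased nuclear translocation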; note: potency is the fitted concentration of half-maximal effect); conditions: U2OS GR-GFP nuclear translocation, laser cytometry, 2 h
# Chain of Glucocorticoid receptor (Homo sapiens) (P04150 whole entry, looked up, the tested form may be a part): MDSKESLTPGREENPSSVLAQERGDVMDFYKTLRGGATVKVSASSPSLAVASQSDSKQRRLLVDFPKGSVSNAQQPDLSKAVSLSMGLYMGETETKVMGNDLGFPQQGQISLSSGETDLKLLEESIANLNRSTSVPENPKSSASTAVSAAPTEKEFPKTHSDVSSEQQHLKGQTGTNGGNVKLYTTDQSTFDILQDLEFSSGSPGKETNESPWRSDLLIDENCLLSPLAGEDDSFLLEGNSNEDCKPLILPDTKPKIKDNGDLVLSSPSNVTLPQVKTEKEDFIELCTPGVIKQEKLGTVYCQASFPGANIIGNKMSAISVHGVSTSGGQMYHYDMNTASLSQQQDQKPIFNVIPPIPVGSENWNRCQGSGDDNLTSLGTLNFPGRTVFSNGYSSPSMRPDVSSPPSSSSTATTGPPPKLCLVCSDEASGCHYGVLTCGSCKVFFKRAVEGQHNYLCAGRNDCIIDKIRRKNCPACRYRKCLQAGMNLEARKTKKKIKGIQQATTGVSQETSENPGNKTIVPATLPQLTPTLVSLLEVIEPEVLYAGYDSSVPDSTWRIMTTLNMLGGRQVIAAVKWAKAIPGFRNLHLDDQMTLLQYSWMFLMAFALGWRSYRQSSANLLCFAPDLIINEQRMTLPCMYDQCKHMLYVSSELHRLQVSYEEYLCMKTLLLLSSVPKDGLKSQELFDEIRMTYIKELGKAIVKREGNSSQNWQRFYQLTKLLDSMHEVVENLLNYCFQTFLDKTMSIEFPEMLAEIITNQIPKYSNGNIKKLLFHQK
# [7] = target: Glucocorticoid receptor (Homo sapiens) (UniProt P04150); test: GR-EFC Redistribution (AID 451; calls by dose curve; note: potency is the fitted concentration of half-maximal effect); conditions: CHO-K1 GR-EFC translocation, beta-gal luminescence, 2 h
# In short: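 CHO-K1 cells stably expressing nuclear-localized β-gal enzyme acceptor and GR fused C-terminally to the enzyme donor fragment; ligand-driven nuclear translocation restores β-gal by complementation. Compounds titrated up to 46 uM final, 2 h at 37 °C; luminescence read.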
# [8] = target: Mitogen-activated protein kinase 10 (Mus musculus) (UniProt Q61831); test: JNK3 AlphaScreen Assay (AID 530); conditions: JNK3 lysate, c-Jun phosphorylation; series mostly up to 57.1 µM;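 note: kinase came from lysate of stimulated human HepG2 cells; signal reports phosphorylation of biotinylated GST-cJun 1-79 at Ser73 with 10 µM ATP; % is set by controls: 0 for no effect and ±100 for the full control effect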
# In short: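 Biotinylated GST-cJun(1-79) served as substrate for JNK3 in HepG2 lysates stimulated with IL-1beta and TNF-alpha. ATP was 10 uM final, pH 7.6. Ser73 phosphorylation was quantified by AlphaScreen (680 nm excitation).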
# [9] = target: 3',5'-cyclic-AMP phosphodiesterase 4B (Homo sapiens) (UniProt Q07343); test: qHTS Assay for Inhibitors of PDE-IV (AID 607; active = well fitted activation curve with a large enough effect in the main read-out, with a control signal flat, not every such curve was filed as active; note: % of control where 0% means no effect); conditions: HEK293 ACTOne CNG channel cells, membrane potential fluorescence; series mostly up to 22.9 µM
# Chain of 3',5'-cyclic-AMP phosphodiesterase 4B (Homo sapiens) (Q07343 whole entry, looked up): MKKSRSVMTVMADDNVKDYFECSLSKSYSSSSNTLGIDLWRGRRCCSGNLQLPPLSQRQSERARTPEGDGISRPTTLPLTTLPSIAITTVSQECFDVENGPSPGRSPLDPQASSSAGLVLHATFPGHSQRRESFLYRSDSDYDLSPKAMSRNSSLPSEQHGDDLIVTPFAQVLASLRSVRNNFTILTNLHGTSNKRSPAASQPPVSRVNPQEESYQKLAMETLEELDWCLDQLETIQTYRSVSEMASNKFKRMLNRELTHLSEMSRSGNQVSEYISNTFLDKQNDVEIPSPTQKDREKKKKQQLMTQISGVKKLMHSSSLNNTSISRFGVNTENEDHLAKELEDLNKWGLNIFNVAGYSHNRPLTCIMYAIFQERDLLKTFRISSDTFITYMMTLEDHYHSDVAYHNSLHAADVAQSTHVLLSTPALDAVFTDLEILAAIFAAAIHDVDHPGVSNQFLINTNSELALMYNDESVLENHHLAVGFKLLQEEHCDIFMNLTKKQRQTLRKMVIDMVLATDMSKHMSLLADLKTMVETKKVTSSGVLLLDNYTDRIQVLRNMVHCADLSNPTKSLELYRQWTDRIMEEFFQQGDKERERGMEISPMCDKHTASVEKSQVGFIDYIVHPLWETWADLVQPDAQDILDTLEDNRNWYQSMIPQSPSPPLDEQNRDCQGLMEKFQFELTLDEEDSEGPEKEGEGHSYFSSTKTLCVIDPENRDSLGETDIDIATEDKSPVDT
# In short: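 Live HEK293 cells with a modified cyclic nucleotide-gated (CNG) channel report intracellular cAMP via membrane-potential dye fluorescence (ex 535/em 590 nm). Endogenous PDE-IV was targeted. Compounds were tested at up to 22.9 uM final; RO 20-1724 100 uM served as control.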
# [10] = target: Cytochrome P450 2C9 (Homo sapiens) (UniProt P11712); test: qHTS Assay for Inhibitors and Substrates of Cytochrome P450 2C9 (AID 883; active = well fitted curve in the direction sought with a large enough effect; an effect the other way counts as inactive or inconclusive; note: nearly all actives have a fitted effect of over 60% in size; note: potency is the fitted concentration of half-maximal effect); conditions: recombinant CYP2C9, luciferin-H luminescence, 60 min; series mostly up to 57.1 µM
# Chain of Cytochrome P450 2C9 (Homo sapiens) (P11712 whole entry, looked up): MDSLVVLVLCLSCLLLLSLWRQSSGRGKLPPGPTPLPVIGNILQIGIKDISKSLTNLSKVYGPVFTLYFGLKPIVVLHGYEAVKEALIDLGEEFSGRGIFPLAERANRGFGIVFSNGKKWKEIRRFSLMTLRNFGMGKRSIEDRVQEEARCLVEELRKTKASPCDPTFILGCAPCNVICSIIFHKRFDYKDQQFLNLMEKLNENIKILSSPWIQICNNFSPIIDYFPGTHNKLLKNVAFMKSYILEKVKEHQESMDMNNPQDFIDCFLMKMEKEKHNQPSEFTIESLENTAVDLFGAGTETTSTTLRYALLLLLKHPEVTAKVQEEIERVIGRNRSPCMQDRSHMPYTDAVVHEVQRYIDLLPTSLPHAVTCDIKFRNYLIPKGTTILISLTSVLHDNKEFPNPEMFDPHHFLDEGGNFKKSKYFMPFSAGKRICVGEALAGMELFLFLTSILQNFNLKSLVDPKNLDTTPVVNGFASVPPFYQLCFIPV
# In short: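 A luminogenic readout tracked human CYP2C9 (10nM) converting deoxyluciferin (100uM, at KM) in 25mM KPO4 during 60 min at 37C with regenerated NADPH. Values normalized to 57uM sulphaphenazole as complete inhibition.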
# [11] = target: Cytochrome P450 3A4 (Homo sapiens) (UniProt P08684); test: qHTS Assay for Activators of Cytochrome P450 3A4 (AID 885; active = well fitted curve in the direction sought with a large enough effect; an effect the other way counts as inactive or inconclusive; note: nearly all actives have a fitted effect of over 65% in size); conditions: recombinant CYP3A4, Luciferin-PPXE luminescence, 60 min; series mostly up to 57.1 µM
# Chain of Cytochrome P450 3A4 (Homo sapiens) (P08684 whole entry, looked up): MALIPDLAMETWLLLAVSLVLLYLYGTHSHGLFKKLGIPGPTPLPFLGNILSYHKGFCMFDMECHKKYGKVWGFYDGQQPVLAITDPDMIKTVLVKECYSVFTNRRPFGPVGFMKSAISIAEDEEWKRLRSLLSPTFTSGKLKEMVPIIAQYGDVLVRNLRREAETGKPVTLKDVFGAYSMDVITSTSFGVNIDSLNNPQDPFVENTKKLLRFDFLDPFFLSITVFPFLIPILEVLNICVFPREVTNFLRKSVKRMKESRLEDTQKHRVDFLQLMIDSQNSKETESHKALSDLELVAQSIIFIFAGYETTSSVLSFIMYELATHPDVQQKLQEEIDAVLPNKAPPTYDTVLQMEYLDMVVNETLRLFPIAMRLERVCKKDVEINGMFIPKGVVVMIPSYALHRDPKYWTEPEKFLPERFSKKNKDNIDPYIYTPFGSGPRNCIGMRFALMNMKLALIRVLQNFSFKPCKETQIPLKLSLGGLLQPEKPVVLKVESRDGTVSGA
# In short: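 Using 20nM recombinant human CYP3A4 in potassium phosphate (200mM), substrate Luciferin-PPXE at 25uM, luminescent luciferin detection followed a 60-min RT NADPH reaction; data scaled to 57 uM ketoconazole.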
# [12] = target: Cytochrome P450 2C19 (Homo sapiens) (UniProt P33261); test: qHTS Assay for Inhibitors and Substrates of Cytochrome P450 2C19 (AID 899; active = well fitted curve in the direction sought with a large enough effect; an effect the other way counts as inactive or inconclusive; note: % is set by controls: 0 for no effect and ±100 for the full control effect; nearly all actives have a fitted effect of over 60% in size); conditions: recombinant CYP2C19, luciferin-H EGE luminescence; series mostly up to 57.1 µM
# In short: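 NADPH-dependent conversion of Luciferin-H EGE (10uM, at KM) by 5nM enzyme in 50mM KPO4, 60 min at 37C following 10 min compound preincubation. Stopped with luciferin detection buffer; luminescence read after 20 min.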
# [13] = qHTS Assay for Identification of Small Molecule Agonists for Hypoxia Response Element Signaling Pathway (AID 914; active = well fitted activation curve with a large enough effect in the signal ratio, with a control signal flat, not every such curve was filed as active; the % refers to the signal ratio; note: % of control where 0% means no effect); conditions: ME-180 (cervical carcinoma) HRE-bla reporter, beta-lactamase ratio, CoCl2, 17 h; activation: stronger effect = higher value
# In short: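 Compounds in a titration series were added to ME-180 reporter cells alongside an EC50 level of CoCl2. After 17 hours, beta-lactamase activity was read as the 460nm/530nm emission ratio of CCF4, giving AC50 values.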
# [14] = target: Ubiquitin carboxyl-terminal hydrolase 1 (Homo sapiens) (UniProt O94782); test: Inhibitors of USP1/UAF1: Pilot qHTS (AID 504865; active = well fitted curve in the direction sought with a large enough effect; an effect the other way counts as inactive or inconclusive;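 note: rhodamine fluorescence freed from ubiquitin-rhodamine substrate followed over time; top concentration of the series differs between compounds; % is set by controls: 0 for no effect and ±100 for the full control effect; nearly all actives have a fitted effect of over 35% in size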); conditions: purified USP1/UAF1, Ub-rhodamine cleavage fluorescence; series mostly up to 54.9 µM
# Chain of Ubiquitin carboxyl-terminal hydrolase 1 (Homo sapiens) (O94782 whole entry, looked up): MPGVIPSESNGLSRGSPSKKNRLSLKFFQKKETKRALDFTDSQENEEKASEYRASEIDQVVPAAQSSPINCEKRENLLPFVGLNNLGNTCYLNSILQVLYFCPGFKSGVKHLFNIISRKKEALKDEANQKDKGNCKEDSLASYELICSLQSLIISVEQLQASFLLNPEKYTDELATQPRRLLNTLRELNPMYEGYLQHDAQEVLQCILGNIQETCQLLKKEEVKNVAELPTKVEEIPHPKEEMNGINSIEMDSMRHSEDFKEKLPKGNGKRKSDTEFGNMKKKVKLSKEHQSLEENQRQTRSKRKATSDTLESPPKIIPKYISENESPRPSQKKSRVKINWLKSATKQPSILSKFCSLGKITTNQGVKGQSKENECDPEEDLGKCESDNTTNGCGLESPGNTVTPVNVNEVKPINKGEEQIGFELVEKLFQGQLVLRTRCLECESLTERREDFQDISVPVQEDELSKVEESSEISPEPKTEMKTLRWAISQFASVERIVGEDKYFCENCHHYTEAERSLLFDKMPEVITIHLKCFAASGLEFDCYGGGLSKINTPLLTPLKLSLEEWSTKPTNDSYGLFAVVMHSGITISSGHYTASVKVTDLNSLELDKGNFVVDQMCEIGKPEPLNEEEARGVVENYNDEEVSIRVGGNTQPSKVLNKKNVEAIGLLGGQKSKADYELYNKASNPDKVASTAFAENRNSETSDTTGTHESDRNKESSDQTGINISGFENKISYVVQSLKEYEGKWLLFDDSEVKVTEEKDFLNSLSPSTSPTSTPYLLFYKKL
# In short: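 Kinetic fluorescence assay: 1nM USP1/UAF1, 15 min compound preincubation, then 150nM Ub-Rho; 480/540 nm.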
# [15] = Primary qHTS for small molecule stabilizers of the endoplasmic reticulum resident proteome: Secreted ER Calcium Modulated Protein (SERCaMP) assay (AID 1508630; active = well fitted curve in the direction sought with a large enough effect; an effect the other way counts as inactive or inconclusive; note: % is set by controls: 0 for no effect and ±100 for the full control effect); conditions: SH-SY5Y GLuc-SERCaMP (Gaussia luciferase released on ER calcium loss) secretion, thapsigargin, luminescence; series mostly up to 38.4 µM
# In short: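 The SH-SY5Y reporter protocol was run at 3 concentrations up to 38.3 uM (primary) or 11 concentrations (follow-up): 16 h compound, 100 nM thapsigargin for 4 h, then extracellular luciferase luminescence.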
# [16] = target: Cytochrome P450 3A4 (Homo sapiens) (UniProt P08684); test: qHTS Assay for Inhibitors and Substrates of Cytochrome P450 3A4 (AID 884; active = well fitted curve in the direction sought with a large enough effect; an effect the other way counts as inactive or inconclusive; note: nearly all actives have a fitted effect of over 50% in size; note: potency is the fitted concentration of half-maximal effect); conditions: recombinant CYP3A4, Luciferin-PPXE luminescence; series mostly up to 57.1 µM
# In short: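 Luminescent readout of luciferin produced by CYP3A4 (20 nM) dealkylation of Luciferin-PPXE, 25 uM (its KM). NADPH-driven reaction ran 60 min at RT after 10 min compound preincubation; data scaled to 57 uM ketoconazole as 100% inhibition.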
# [17] = qHTS Assay for Lipid Storage Modulators (AID 1519; calls by dose curve); conditions: Drosophila S3 cells, BODIPY lipid droplet/cell ratio, laser cytometry, cells loaded with oleic acid; for activity change, negative = inhibition: at 57.5 µM (top of the series)
# In short: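 Cells seeded at 5,000 per well were treated with compounds over a concentration series and loaded with oleic acid (400 uM, as added). Lipid droplet fluorescence (488 nm excitation, 500-530 nm channel) was read by laser-scanning cytometry and normalized to 20 uM Triacsin C.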
# [18] = target: Dual specificity protein kinase CLK4 (Homo sapiens) (UniProt Q9HAZ1); test: qHTS Assay for Inhibitors of CDC-like Kinase 4 (Kinase-Glo Assay) (AID 1770; active = well fitted curve in the direction sought with a large enough effect; an effect the other way counts as inactive or inconclusive; note: % is set by controls: 0 for no effect and ±100 for the full control effect; nearly all actives have a fitted effect of over 65% in size); conditions: recombinant Clk4, Kinase-Glo ATP depletion luminescence; series mostly up to 66.7 µM
# Chain of Dual specificity protein kinase CLK4 (Homo sapiens) (Q9HAZ1 whole entry, looked up): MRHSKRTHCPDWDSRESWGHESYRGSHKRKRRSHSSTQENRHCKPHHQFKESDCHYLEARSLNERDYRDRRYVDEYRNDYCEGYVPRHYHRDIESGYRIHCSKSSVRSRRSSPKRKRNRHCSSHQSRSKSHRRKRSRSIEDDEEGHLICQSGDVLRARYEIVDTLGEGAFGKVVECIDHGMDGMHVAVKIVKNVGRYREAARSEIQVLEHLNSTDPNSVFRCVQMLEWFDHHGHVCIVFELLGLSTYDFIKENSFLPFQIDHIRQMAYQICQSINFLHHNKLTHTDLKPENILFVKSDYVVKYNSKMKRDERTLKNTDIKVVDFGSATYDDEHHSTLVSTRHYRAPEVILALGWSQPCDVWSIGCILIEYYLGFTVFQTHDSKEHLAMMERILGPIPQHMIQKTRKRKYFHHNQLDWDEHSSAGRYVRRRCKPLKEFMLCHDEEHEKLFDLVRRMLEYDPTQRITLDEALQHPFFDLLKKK
# In short: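 Inhibition was judged from remaining ATP, measured by Ultra-Glo luciferase bioluminescence after Clk4 (25 nM) had acted on RS peptide at 1 uM ATP for 4.5 hours, room temperature.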
# [19] = target: Dual specificity protein kinase CLK4 (Homo sapiens) (UniProt Q9HAZ1); test: qHTS Assay for Inhibitors of CDC-like Kinase 4 (ADP-Glo Assay) (AID 1771; active = well fitted curve in the direction sought with a large enough effect; an effect the other way counts as inactive or inconclusive; note: % is set by controls: 0 for no effect and ±100 for the full control effect; nearly all actives have a fitted effect of over 70% in size); conditions: recombinant CLK4, ADP-Glo luminescence; series mostly up to 80 µM
# In short: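 In this ADP-Glo format, 1 uM ATP and 100 uM RS peptide served as substrates for 25 nM Clk4 in Mg2+/EGTA/DTT/Triton buffer; reactions ran 1 hr at room temperature before luminescent ADP quantification.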
# [20] = measured here: cell count channel max response
# [21] = measured here: lipid channel max response
compound,measurement,setting,value
CNc1ccnc(-c2c(C)noc2C)n1,Potency,[1],> 11.4 µM (inactive)
same,"activity change, negative = inhibition",[2],2.46% (inactive)
same,Potency,[3],1.26 µM (active)
same,"activity change, negative = inhibition",[4],1.59% (inactive)
same,"activity, negative = inhibition",[5],12.4% (inactive)
same,Potency,[6],> 46 µM (inactive)
same,Potency,[7],> 46 µM (inactive)
same,outcome,[8],inactive
same,Potency,[9],inactive
same,"activity change, negative = inhibition",[10],41% [at 2.29 µM] (inactive)
same,Potency,[11],inactive
same,Potency,[12],inactive
same,activation,[13],11.5% (inactive)
same,Potency,[14],inactive
same,Potency,[15],inactive
O=C(c1ccco1)N1CCC2(CC1)CCN(c1ccccc1)CC2,Potency,[1],> 11.4 µM (inactive)
same,"activity change, negative = inhibition",[2],2.89% (inactive)
same,Potency,[3],inactive
same,"activity change, negative = inhibition",[4],-1.84% (inactive)
same,"activity, negative = inhibition",[5],-6.6% (inactive)
same,Potency,[7],> 46 µM (inactive)
same,outcome,[8],inactive
same,Potency,[9],inactive
same,Potency,[15],inactive
Cc1noc(C)c1-c1cncnc1NCc1ccccc1,Potency,[1],> 11.4 µM (inactive)
same,"activity change, negative = inhibition",[2],-6.64% (inactive)
same,Potency,[3],25.1 µM (active)
same,"activity change, negative = inhibition",[4],0.549% (inactive)
same,"activity, negative = inhibition",[5],-5.87% (inactive)
same,Potency,[6],> 46 µM (inactive)
same,Potency,[7],> 46 µM (inactive)
same,outcome,[8],inactive
same,Potency,[9],inactive
same,Potency,[16],2 µM (active)
same,Potency,[11],inactive
same,activation,[13],4.46% (inactive)
same,"activity change, negative = inhibition",[17],6.38% (inactive)
same,max response,[17]; [20],0.495%
same,max response,[17]; [21],15.9%
same,Potency,[18],inactive
same,Potency,[19],inactive
same,Potency,[14],inactive
CS(=O)(=O)N1CCC[C@@]2(CCN(Cc3ccccc3)C2)C1,Potency,[1],> 11.4 µM (inactive)
same,"activity change, negative = inhibition",[2],0.761% (inactive)
same,"activity change, negative = inhibition",[4],1.85% (inactive)
same,"activity, negative = inhibition",[5],23.6% (inactive)
same,Potency,[7],> 46 µM (inactive)
same,outcome,[8],inactive
same,Potency,[9],inactive
same,"activity change, negative = inhibition",[17],2.55% (inactive)
same,max response,[17]; [20],2.42%
same,max response,[17]; [21],7.6%
same,Potency,[15],inactive
N#Cc1cccc(NC(=O)N2CCC3(CC2)CCN(C(=O)c2ccco2)CC3)c1,Potency,[1],> 11.4 µM (inactive)
same,"activity change, negative = inhibition",[2],-7.83% (inactive)
same,Potency,[3],inactive
same,"activity, negative = inhibition",[5],4.51% (inactive)
same,Potency,[7],> 46 µM (inactive)
same,Potency,[9],inactive
same,Potency,[16],inactive
same,"activity change, negative = inhibition",[17],6.33% (inactive)
same,max response,[17]; [20],10.3%
same,max response,[17]; [21],18.9%
same,Potency,[15],inactive
COc1ccc(-n2c(=O)cnc3cnc(N4CCN(C)CC4)nc32)cc1,Potency,[1],> 11.4 µM (inactive)
same,"activity change, negative = inhibition",[2],-6.82% (inactive)
same,"activity change, negative = inhibition",[4],-9.46% (inactive)
same,"activity, negative = inhibition",[5],2.91% (inactive)
same,Potency,[6],> 9.22 µM (inactive)
same,Potency,[7],> 46 µM (inactive)
same,outcome,[8],inactive
same,Potency,[9],inactive
same,"activity change, negative = inhibition",[17],2.82% (inactive)
same,max response,[17]; [20],18.4%
same,max response,[17]; [21],19.5%
same,Potency,[14],inactive
same,Potency,[15],inactive
COCCn1c(=O)c(-c2cccc(C#N)c2)nc2cnc(Oc3ccccc3)nc21,Potency,[1],> 11.4 µM (inactive)
same,"activity change, negative = inhibition",[2],-13% (inactive)
same,Potency,[3],15.8 µM (active)
same,"activity change, negative = inhibition",[4],2.72% (inactive)
same,"activity, negative = inhibition",[5],-11.3% (inactive)
same,Potency,[6],> 9.22 µM (inactive)
same,Potency,[7],> 46 µM (inactive)
same,outcome,[8],inactive
same,Potency,[9],inactive
same,Potency,[10],7.94 µM (active)
same,Potency,[11],inactive
same,"activity change, negative = inhibition",[17],-5.58% (inactive)
same,max response,[17]; [20],-1.86%
same,max response,[17]; [21],-8.56%
same,Potency,[18],inactive
same,Potency,[19],inactive
same,Potency,[14],inactive
